Experiment [1] can be described thus: p53 stabilisation in HPV-positive human cells, imaging, p53-positive nuclei imaging, 24 h, 48 h (AID 1508601). Conditions: 24/48 h.
Experiment [2] has as its target Cellular tumor antigen p53 (Homo sapiens) (UniProt P04637). The description is as above. As to conditions: 24/48 h, stronger effect = higher value.
Where [3] appears, read: measured here: cell number at 24 h, Library stock concentration: 80 uM.
The mark [4] stands for this setting: measured here: cell number at 24 h, Library stock concentration: 400 uM.
The mark [5] stands for this setting: measured here: cell number at 24 h, Library stock concentration: 2 mM.
The mark [6] stands for this setting: measured here: cell number at 24 h, Library stock concentration: 3.33 mM.
Setting [7] is: measured here: cell number at 24 h, Library stock concentration: 10 mM.
Where [8] appears, read: measured here: cell number at 48 h, Library stock concentration: 80 uM.
Where [9] appears, read: measured here: cell number at 48 h, Library stock concentration: 400 uM.
Setting [10] is: measured here: cell number at 48 h, Library stock concentration: 2 mM.
Where [11] appears, read: measured here: cell number at 48 h, Library stock concentration: 3.33 mM.
The mark [12] stands for this setting: measured here: cell number at 48 h, Library stock concentration: 10 mM.
Where [13] appears, read: Library stock concentration: 80 uM.
The mark [14] stands for this setting: Library stock concentration: 400 uM.
[15] abbreviates: Library stock concentration: 2 mM.
The mark [16] stands for this setting: Library stock concentration: 3.33 mM.
The mark [17] stands for this setting: Library stock concentration: 10 mM.
Setting [18] is: measured here: p53 positive nuclei at 24 h, Library stock concentration: 80 uM.
The mark [19] stands for this setting: measured here: p53 positive nuclei at 24 h, Library stock concentration: 400 uM.
[20] abbreviates: measured here: p53 positive nuclei at 24 h, Library stock concentration: 2 mM.
[21] abbreviates: measured here: p53 positive nuclei at 24 h, Library stock concentration: 3.33 mM.
Setting [22] is: measured here: p53 positive nuclei at 24 h, Library stock concentration: 10 mM.
The mark [23] stands for this setting: measured here: cell number at 24 h, concentration not given here.
The mark [24] stands for this setting: measured here: cell number at 48 h, concentration not given here.
Where [25] appears, read: measured here: p53 positive nuclei at 24 h, concentration not given here.

Structures are written as SMILES. The whole screen tested about 5,700 compounds, of which about 85 (1%) were called active. No stated cut-off is given here; in the data, active means p53-positive nuclei above about 36% (passing the limit was not always enough); inactive means the rest. Only a selection was taken, and actives are over-represented in it overall.

Sequence of Cellular tumor antigen p53 (Homo sapiens) (P04637 whole entry, looked up): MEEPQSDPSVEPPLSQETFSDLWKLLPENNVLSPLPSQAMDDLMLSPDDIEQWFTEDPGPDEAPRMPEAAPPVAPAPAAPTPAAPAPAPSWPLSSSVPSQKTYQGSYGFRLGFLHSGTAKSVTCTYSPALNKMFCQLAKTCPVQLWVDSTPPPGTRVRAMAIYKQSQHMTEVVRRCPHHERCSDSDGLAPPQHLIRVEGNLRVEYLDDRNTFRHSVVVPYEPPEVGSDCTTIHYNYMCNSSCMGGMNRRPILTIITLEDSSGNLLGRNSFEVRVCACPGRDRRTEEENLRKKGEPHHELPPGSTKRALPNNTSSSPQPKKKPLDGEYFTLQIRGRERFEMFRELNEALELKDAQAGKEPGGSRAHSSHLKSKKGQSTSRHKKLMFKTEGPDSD

Consider `Cn1cc(CNCC2CCN(c3ncc(C(=O)NO)cn3)CC2)c2ccccc21`, for which the nuclei count, normalised in experiment [1] (setting [3]) was 71%; in experiment [1] (setting [4]) it was 49.1%; in experiment [1] (setting [5]) it was 40.5%; in experiment [1] (setting [6]), 36.3%; in experiment [1] (setting [7]), 37.2%; in experiment [1] (setting [8]) it was 55.2%. The nuclei count, normalised in experiment [1] (setting [9]) was determined as 24%; in experiment [1] (setting [10]) it was 20.2%; in experiment [1] (setting [11]) it was 20.7%; in experiment [1] (setting [12]), 23.5%. Moreover, the p53-positive nuclei, normalised in experiment [2] (setting [13]) was 20.9% (inactive); in experiment [2] (setting [14]) it was 102% (active); in experiment [2] (setting [15]), 92.2% (active); in experiment [2] (setting [16]), 111% (active); in experiment [2] (setting [17]) it was 108% (active); in experiment [2] (setting [18]), 43.9%. Also, the p53-positive nuclei, normalised in experiment [2] (setting [19]) is 92.9%; in experiment [2] (setting [20]), 103%; in experiment [2] (setting [21]), 96.9%; in experiment [2] (setting [22]) it was 120%.

With `CCCCC/C=C\C/C=C\CCCC/C=C\CCCC(=O)O`, the nuclei count, normalised is 97.6% in experiment [1] (setting [23]) and 96% in experiment [1] (setting [24]). Also, the values for the p53-positive nuclei, normalised in experiment [2] (concentration not given here) and in experiment [2] (setting [25]) were -0.0366% (inactive) and 0.0071%, respectively.

`Cc1ccc(B(O)O)cc1`: the nuclei count, normalised in experiment [1] (measured here: cell number at 24 h, Library stock concentration: 46 uM) stood at 105%; in experiment [1] (measured here: cell number at 24 h, Library stock concentration: 278 uM), 101%; in experiment [1] (measured here: cell number at 24 h, Library stock concentration: 1.67 mM) it was 110%; in experiment [1] (setting [7]), 110%; in experiment [1] (measured here: cell number at 48 h, Library stock concentration: 46 uM), 109%; in experiment [1] (measured here: cell number at 48 h, Library stock concentration: 278 uM), 102%. The nuclei count, normalised in experiment [1] (measured here: cell number at 48 h, Library stock concentration: 1.67 mM) was found to be 112%; in experiment [1] (setting [12]), 112%. The p53-positive nuclei, normalised in experiment [2] (Library stock concentration: 46 uM) was -0.0277% (inactive); in experiment [2] (Library stock concentration: 278 uM) it was -0.207% (inactive); in experiment [2] (Library stock concentration: 1.67 mM), -0.181% (inactive); in experiment [2] (setting [17]), -0.0402% (inactive); in experiment [2] (measured here: p53 positive nuclei at 24 h, Library stock concentration: 46 uM) it was -0.0986%; in experiment [2] (measured here: p53 positive nuclei at 24 h, Library stock concentration: 278 uM), -0.148%. Further, the p53-positive nuclei, normalised in experiment [2] (measured here: p53 positive nuclei at 24 h, Library stock concentration: 1.67 mM) was -0.218%; in experiment [2] (setting [22]), -0.0984%.

Turning to `COc1ccc(CNc2nc(N3CCCC3CO)ncc2C(=O)NCc2ncccn2)cc1Cl` (stereo not drawn), the nuclei count, normalised in experiment [1] (setting [6]) was 112%; in experiment [1] (setting [11]), 104%. The p53-positive nuclei, normalised is -0.102% (inactive) in experiment [2] (setting [16]) and -0.198% in experiment [2] (setting [21]).

In the case of `CCc1cnn2c(NCc3ccc[n+]([O-])c3)cc(N3CCCCC3CCO)nc12` (stereo not drawn), the nuclei count, normalised is 30.2% in experiment [1] (setting [3]); 27.8% in experiment [1] (setting [4]); 24.5% in experiment [1] (setting [5]); 27.3% in experiment [1] (setting [6]); 30.5% in experiment [1] (setting [7]); 20.4% in experiment [1] (setting [8]). Moreover, the nuclei count, normalised in experiment [1] (setting [9]) was 19.3%; in experiment [1] (setting [10]), 16.3%; in experiment [1] (setting [11]) it was 18.9%; in experiment [1] (setting [12]) it was 20.6%. Moreover, the p53-positive nuclei, normalised in experiment [2] (setting [13]) was 51.1% (active); in experiment [2] (setting [14]), 35% (inactive); in experiment [2] (setting [15]), 42% (inactive); in experiment [2] (setting [16]), 36.1% (inactive); in experiment [2] (setting [17]), 26.7% (inactive); in experiment [2] (setting [18]), 9.51%. Moreover, the p53-positive nuclei, normalised stood at 6.74% in experiment [2] (setting [19]), 7.45% in experiment [2] (setting [20]), 8.9% in experiment [2] (setting [21]) and 2.01% in experiment [2] (setting [22]).

Take `COc1cccc2c(C)cc(N3CCC[C@H]3CO)nc12`: the nuclei count, normalised in experiment [1] (setting [23]) is 96.3%; in experiment [1] (setting [24]), 98.1%. The p53-positive nuclei, normalised in experiment [2] (concentration not given here) is -0.0398% (inactive); in experiment [2] (setting [25]) it was 0.0977%.

For `CCCCCCCCCCCCCC=CC(O)C(CO)N(C)C` (stereo not drawn), the nuclei count, normalised in experiment [1] (measured here: cell number at 24 h, Library stock concentration: 500 nM) was 120%; in experiment [1] (measured here: cell number at 24 h, Library stock concentration: 1.5 uM), 110%; in experiment [1] (measured here: cell number at 24 h, Library stock concentration: 4.6 uM), 117%; in experiment [1] (measured here: cell number at 24 h, Library stock concentration: 13.7 uM), 108%; in experiment [1] (measured here: cell number at 24 h, Library stock concentration: 41 uM), 110%; in experiment [1] (measured here: cell number at 24 h, Library stock concentration: 123 uM) it was 122%. Further, the nuclei count, normalised is 122% in experiment [1] (measured here: cell number at 24 h, Library stock concentration: 370 uM); 118% in experiment [1] (measured here: cell number at 24 h, Library stock concentration: 1.111 mM); 102% in experiment [1] (measured here: cell number at 24 h, Library stock concentration: 3.333 mM); 35.8% in experiment [1] (setting [7]); 115% in experiment [1] (measured here: cell number at 48 h, Library stock concentration: 500 nM); 109% in experiment [1] (measured here: cell number at 48 h, Library stock concentration: 1.5 uM). Moreover, the nuclei count, normalised in experiment [1] (measured here: cell number at 48 h, Library stock concentration: 4.6 uM) was determined as 107%; in experiment [1] (measured here: cell number at 48 h, Library stock concentration: 13.7 uM), 107%; in experiment [1] (measured here: cell number at 48 h, Library stock concentration: 41 uM), 110%; in experiment [1] (measured here: cell number at 48 h, Library stock concentration: 123 uM), 114%; in experiment [1] (measured here: cell number at 48 h, Library stock concentration: 370 uM), 116%; in experiment [1] (measured here: cell number at 48 h, Library stock concentration: 1.111 mM), 112%. Moreover, the nuclei count, normalised in experiment [1] (measured here: cell number at 48 h, Library stock concentration: 3.333 mM) came to 109%; in experiment [1] (setting [12]) it was 22.2%. Moreover, the p53-positive nuclei, normalised in experiment [2] (Library stock concentration: 500 nM) was -0.17% (inactive); in experiment [2] (Library stock concentration: 1.5 uM), -0.126% (inactive); in experiment [2] (Library stock concentration: 4.6 uM), -0.0366% (inactive); in experiment [2] (Library stock concentration: 13.7 uM), -0.121% (inactive); in experiment [2] (Library stock concentration: 41 uM), -0.00454% (inactive); in experiment [2] (Library stock concentration: 123 uM), -0.0524% (inactive). Also, the p53-positive nuclei, normalised in experiment [2] (Library stock concentration: 370 uM) was 0.0673% (inactive); in experiment [2] (Library stock concentration: 1.111 mM), -0.00344% (inactive); in experiment [2] (Library stock concentration: 3.333 mM), -0.0281% (inactive); in experiment [2] (setting [17]), 3.77% (inactive); in experiment [2] (measured here: p53 positive nuclei at 24 h, Library stock concentration: 500 nM) it was -0.148%; in experiment [2] (measured here: p53 positive nuclei at 24 h, Library stock concentration: 1.5 uM) it was -0.148%. For the same compound, the p53-positive nuclei, normalised in experiment [2] (measured here: p53 positive nuclei at 24 h, Library stock concentration: 4.6 uM) is -0.148%; in experiment [2] (measured here: p53 positive nuclei at 24 h, Library stock concentration: 13.7 uM) it was -0.019%; in experiment [2] (measured here: p53 positive nuclei at 24 h, Library stock concentration: 41 uM), -0.0213%; in experiment [2] (measured here: p53 positive nuclei at 24 h, Library stock concentration: 123 uM), -0.148%; in experiment [2] (measured here: p53 positive nuclei at 24 h, Library stock concentration: 370 uM), -0.0899%; in experiment [2] (measured here: p53 positive nuclei at 24 h, Library stock concentration: 1.111 mM) it was -0.0918%. Besides, the p53-positive nuclei, normalised in experiment [2] (measured here: p53 positive nuclei at 24 h, Library stock concentration: 3.333 mM) was -0.0113%; in experiment [2] (setting [22]), 3.53%.
